Most compounds without a hit are left out; they make up all but 5.4% or so of the library.
RORg inh – blocks mouse ROR gamma transcriptional activity. P51450. Drosophila S2 Gal4-RORgamma UAS-luciferase reporter, 20 h. Potency, µM (doses to about 53.6 µM), usual class: inhibitors. 310,000 tested, 5.4% active. AID 2551; further: nearly all actives have a fitted effect of over 60% in size
Target sequence (P51450 whole entry, looked up, the tested form may be a part): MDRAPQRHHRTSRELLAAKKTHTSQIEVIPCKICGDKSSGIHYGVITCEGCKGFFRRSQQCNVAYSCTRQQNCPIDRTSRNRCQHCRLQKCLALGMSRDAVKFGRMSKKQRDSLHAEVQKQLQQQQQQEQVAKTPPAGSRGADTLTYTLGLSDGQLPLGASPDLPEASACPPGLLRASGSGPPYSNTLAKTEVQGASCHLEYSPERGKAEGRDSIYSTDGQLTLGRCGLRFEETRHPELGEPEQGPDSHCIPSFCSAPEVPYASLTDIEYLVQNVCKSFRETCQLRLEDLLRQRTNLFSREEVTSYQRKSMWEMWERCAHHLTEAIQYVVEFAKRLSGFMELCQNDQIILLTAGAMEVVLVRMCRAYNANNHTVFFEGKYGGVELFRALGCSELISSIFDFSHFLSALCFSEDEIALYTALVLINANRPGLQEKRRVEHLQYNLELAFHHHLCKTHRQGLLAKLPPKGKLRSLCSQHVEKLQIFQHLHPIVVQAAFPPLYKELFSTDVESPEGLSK
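Compounds are pin-transferred onto Drosophila Schneider cells expressing a copper-inducible Gal4–ROR gamma transactivation domain fusion. After 1 hr, copper sulfate is added to 700 uM final; luciferase is read 20 hr later.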
Six1-Eya2 blk – inhibitors of human Six1/Eya2 interaction; Q15475+O00167; AlphaScreen GST-Six1/His-Eya2 binding, biochemical; stronger effect = lower value; activity change, % (no concentration beside the values); 360,000 tested, 0.56% active; in the data active means activity change below about -65%; inconclusive means mostly about -30% to -63%
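Six1/Eya2 binding was read as AlphaScreen signal after compounds were pinned into GST-Six1 plus His-tagged Eya2 (5X stock 250/500 nM) in pH 8.0 Tris/NaCl/TCEP buffer, beads added, then incubated 1 h, 37 C, dark.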
p53 reactivator – re-activators of mutant p53; Potency, µM (series often up to 92.2 µM), hits mostly activators; 320,000 tested, 0.063% active; H1299 p53-A138V BP100-luciferase reporter, luminescence, 24 h; further: nearly all actives have a fitted effect of over 45% in size
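p53-null H1299 cells stably carrying temperature-sensitive p53-A138V and a BP100-luciferase reporter were pinned with compounds (4-point, 1:5 series) and held 24 hrs at 37 deg C. Luminescence was read 10 min after detection reagent.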
CtBP-E1A blk – blocks the CtBP interaction with E1A | AlphaScreen GST-E1A/His-CtBP binding, 1536-well; stronger effect = lower value | activity change, % (no concentration beside the values) | 340,000 tested, 0.49% active; in the data active means activity change below about -65%; inconclusive means mostly about -30% to -63%
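AlphaScreen with 125 nM GST-E1A and 125 nM His-CtBP (5X stocks) in Tris pH 8.0, 300 mM NaCl, BSA, Tween 20, TCEP. Compounds preincubated 2 h at 37 deg C, then glutathione donor/nickel acceptor beads added for 1 h at 37 deg C in dark.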
Gal4-VP16 FLuc – inhibits Gal4-VP16 luciferase reporter, ROR gamma counter-screen. Drosophila S2 Gal4-VP16 UAS-luciferase, luminescence, 20 h. Potency, µM (titrated, usually from 53.6 µM), most hits filed as inhibitors. 310,000 tested, 3.5% active. AID 2546;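 further: Gal4-VP16 expression switched on by copper sulfate through the metallothionein promoter; nearly all actives have a fitted effect of over 50% in size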
Large screens that a line does not name were inactive. Unless noted, the call rests on the fitted dose curve; in most records, active means well fitted curve in the direction sought with a large enough effect; inconclusive means small, poorly fitted or top-dose-only effect, or another doubt; inactive means no such curve, though single readings can be large; an effect the other way counts as inactive or inconclusive.

COc1ccccc1CNC(=O)[C@@H](NC(=O)C1CCN(C(=O)[C@@H]2CCCN2C(=O)OC(C)(C)C)CC1)C(C)C	RORg inh 7.9µM (no result: p53 reactivator)
COc1ccc(C(=O)CC(=O)C(=O)Nc2ccc(C)c(Cl)c2)cc1	RORg inh inconclusive, Gal4-VP16 FLuc inconclusive
Cc1ccc2nc(C(O)C(O)c3nc4ccc(C)cc4[nH]3)[nH]c2c1 (configuration not stated)	RORg inh 7.1µM, Gal4-VP16 FLuc 7.9µM
O=C(NCc1ccco1)c1ccc(C(=O)NCc2ccco2)cc1	none (no result: RORg inh, p53 reactivator, Gal4-VP16 FLuc)
COc1cccc(C(C(=O)NC2CCCC2)N(Cc2cccnc2)C(=O)Cc2cccs2)c1 (configuration not stated)	none
COc1ccccc1/C=N/NC(=O)CC(=O)NCCc1ccccc1	none (no result: RORg inh, p53 reactivator, Gal4-VP16 FLuc)
CCC1S/C(=N/N=C/c2cccs2)NC1=O (configuration not stated)	RORg inh 0.79µM, Gal4-VP16 FLuc 4µM
COc1ccc2nc(C)cc(SCC(=O)N/N=C/c3ccc(O)c(O)c3)c2c1	Six1-Eya2 blk -72, CtBP-E1A blk -72
FC(F)(F)c1ccc(Cl)c(NC(=S)N/N=C/c2ccccc2Cl)c1	RORg inh 2.2µM, Gal4-VP16 FLuc inconclusive (no result: CtBP-E1A blk)
CCOc1cccc(C(=O)Nc2ccc3c(c2)OCCO3)c1	none
NC(=O)NOCc1ccccc1F	none
CC(C)(C)c1nnc(N/N=C/c2ccccc2)n(N)c1=O	RORg inh 4µM, Gal4-VP16 FLuc 5.6µM
O=C1C2=C(C(=O)c3ccccc31)C1O[C@](CCCCN3C(=O)c4ccccc4C3=O)(Cc3c1ccc1ccccc31)O2	none (no result: Six1-Eya2 blk, p53 reactivator, CtBP-E1A blk)
COc1cccc(COc2cc3ccccc3nc2C)c1	Gal4-VP16 FLuc 5µM
CC(C)(C)c1cc(NCc2ccccn2)n2ncc(-c3ccc(Cl)cc3)c2n1	RORg inh 0.56µM, Gal4-VP16 FLuc inconclusive (no result: CtBP-E1A blk)
COc1cccc(C=NCCCN=Cc2cccc(OC)c2O)c1O	RORg inh 7.9µM
Cc1cc(C(=O)N/N=C/c2cccc([N+](=O)[O-])c2O)n[nH]1	RORg inh 13µM, Six1-Eya2 blk -91, Gal4-VP16 FLuc inconclusive (no result: CtBP-E1A blk)
CCNc1ncc2nc(-c3ccc(Cl)cc3)c(=O)n(Cc3ccc(F)cc3)c2n1	none (no result: Six1-Eya2 blk, p53 reactivator, CtBP-E1A blk)
CCOC(=O)c1c(-c2ccc(C)o2)csc1NC(=O)CSc1nnc(C)s1	RORg inh inconclusive, Gal4-VP16 FLuc inconclusive
NC(=S)Nc1cccc2cccnc12	RORg inh inconclusive
CCCCOc1ccc2c(c1)C(=O)c1cc(O)ccc1-2	RORg inh 8.9µM, Gal4-VP16 FLuc inconclusive
CC(C)(C)OC(=O)NCCCCCNC(=O)c1ncn2c1c(=O)[nH]c1ccccc12	none (no result: RORg inh, p53 reactivator, Gal4-VP16 FLuc)
O=C(NC1CCCCC1)N1CCNCC1	RORg inh 7.94µM
CCOc1cccc(C(=O)Nc2cccc(C(C)=O)c2)c1	none
CCCCC/C=C\C/C=C\C/C=C\CCCCCCC(=O)O[C@H](COCCCCCCCCCCCCCCCC)COP(=O)([O-])OCC[N+](C)(C)C	none (no result: Six1-Eya2 blk, p53 reactivator, CtBP-E1A blk)
CCOC(=O)c1ccc(NC(=O)c2nc(SC)ncc2Cl)cc1	none
C=CCn1c(-c2ccc(F)cc2)n[nH]c1=S	RORg inh 7.9µM, Gal4-VP16 FLuc inconclusive
C#CCNC(=O)C1=C[C@@H](C2CC2)[C@H](CCCO)[C@@H](OCC)O1	none
O=C(NNC1=Nc2ccccc2SC1)c1ccc(Cl)cc1	RORg inh 1.12µM, Gal4-VP16 FLuc 5.62µM
O=C1CCCCCN1Cc1nnc(SCc2nc3ccccc3s2)n1-c1ccccn1	RORg inh 2.5µM, Gal4-VP16 FLuc 7.1µM
CCOC(=O)N1CCN(C(=O)C[C@@H]2C[C@@]3(C(=O)OC)CCCCC=C3N(CCc3ccc(OC)c(OC)c3)C2=O)CC1	none (no result: RORg inh, p53 reactivator, Gal4-VP16 FLuc)
Cn1nnnc1SC1CC(=O)N(c2ccccc2)C1=O (configuration not stated)	RORg inh 7.9µM, Gal4-VP16 FLuc inconclusive
Cc1ccc(-n2ccc(=O)c(-c3ccnc(SCc4cccc(Cl)c4)n3)n2)cc1	RORg inh 0.282µM
Cc1cc(N2C(=O)C3C4C=CC(C4)C3C2=O)ccc1Br (configuration not stated)	none
Cc1onc(-c2ccccc2)c1C(=O)Oc1cccnc1	RORg inh 7.9µM, p53 reactivator inconclusive
O=C(NC1CCCCC1)C(c1ccc2ncccc2c1)N(Cc1ccccc1)C(=O)c1cccs1 (configuration not stated)	none
CCOC(=O)COn1c(-n2nc(C)cc2C)nc2ccccc2c1=O	RORg inh 18µM, Gal4-VP16 FLuc 14µM
CCOc1cccc(-c2c(C(=O)N/N=C/c3ccncc3)nnn2-c2nonc2N)c1	none
CO[C@H]1COC(=O)C/C=C\[C@H](C)[C@@H](NS(=O)(=O)c2ccc(C)cc2)COC(=O)CCC[C@@H]1C	none (no result: Six1-Eya2 blk, p53 reactivator, CtBP-E1A blk)
Nc1ccccc1C(=O)/C=C/c1ccccc1	none (no result: Six1-Eya2 blk, p53 reactivator, CtBP-E1A blk)
Cc1cc2ccccc2n1CCNC(=O)C1CC1	none (no result: p53 reactivator)
CN1CCN(C(c2ccc(Br)cc2)c2cc(Cl)c3cccnc3c2O)CC1 (configuration not stated)	RORg inh 2.8µM, Six1-Eya2 blk inconclusive, CtBP-E1A blk -90, Gal4-VP16 FLuc 0.79µM
Cc1ccc(/C=N/N=C2/NC(=O)CS2)o1	RORg inh 13µM, Gal4-VP16 FLuc inconclusive
COc1ccccc1OCC(=O)N/N=C(\C)c1ccc2ccccc2c1	none (no result: RORg inh, p53 reactivator, Gal4-VP16 FLuc)
Fc1ccc(Nc2ncncc2-c2ccccc2C(F)(F)F)cc1	RORg inh inconclusive (no result: Six1-Eya2 blk, p53 reactivator, CtBP-E1A blk)
O=C(N/N=C/c1cccn1-c1ccc(O)cc1)c1cccc2ccccc12	RORg inh 18µM, Gal4-VP16 FLuc 16µM
Cc1cccc(C(=O)NNC(=O)c2ccc(Cl)cc2)c1O	RORg inh inconclusive, p53 reactivator inconclusive
C#CCSc1nnc(-c2sc(-c3ccccc3)nc2C)n1C	none
CC(=O)OCC(NC(=O)C1CCCN1C(=O)OC(C)(C)C)C1OC(n2cc(F)c(=O)[nH]c2=O)C(OC(C)=O)C1OC(C)=O (configuration not stated)	none (no result: Six1-Eya2 blk, p53 reactivator, CtBP-E1A blk)
CCOC(=O)CSc1nnc(-c2ccc(OC)cc2OC)o1	RORg inh 8.9µM, Gal4-VP16 FLuc inconclusive
C=CCNC(=O)COc1cc(C)cc(C)c1C	none
C/C(=N\NC(N)=O)c1cc(Cl)cc(Cl)c1O	RORg inh 0.89µM, Gal4-VP16 FLuc 10µM
CN(C)N=Nc1nc2c(c(=O)n(C)c(=O)n2C)n1C	none
CN(C)CCCNc1cc(C(C)(C)C)nc2c(-c3ccc(Cl)cc3)cnn12	RORg inh 2µM, Gal4-VP16 FLuc 14µM
Cc1ccc2nc(-c3ccc(NC(=O)CSCC(=O)O)cc3)sc2c1	RORg inh 11µM, p53 reactivator inconclusive, CtBP-E1A blk inconclusive
C=CCn1c(CCCOc2ccc(Cl)cc2Cl)n[nH]c1=S	RORg inh 3.5µM, Gal4-VP16 FLuc 5.6µM
O=C(NCCc1c[nH]c2ccccc12)c1ccccc1O	none (no result: Six1-Eya2 blk, p53 reactivator, CtBP-E1A blk)
CC(=O)Nc1ccc(S(=O)(=O)NNC(=O)C(=O)NNc2ccccn2)cc1	Six1-Eya2 blk inconclusive (no result: CtBP-E1A blk)
COc1cc(/C=N/NC(=Nc2ccc(C)cc2)c2nc3ccccc3s2)ccc1O	RORg inh 7.08µM, Gal4-VP16 FLuc inconclusive
